# Measured values taken from article PMC11006913.
# Molecular target: HOXD13 (Homo sapiens, UniProt P35453 263-343, T313R)
# Assay: PBM; 200 nM protein, PBS
# Conditions: dsDNA, one strand shown
# Chain of HOXD13 (Homo sapiens, UniProt P35453 263-343, T313R) (P35453 263-343 T313R): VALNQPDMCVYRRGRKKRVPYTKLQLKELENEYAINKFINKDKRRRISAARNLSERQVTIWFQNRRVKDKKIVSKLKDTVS
row,Sequence,binding signal
1,CTTGTAAA,"10.9 upbm affinity estimate (log intensity, higher = more binding, comparable within an allelic series)"
2,GGCCCGAA,"9.5 upbm affinity estimate (log intensity, higher = more binding, comparable within an allelic series)"
3,CACCGGTG,"9.69 upbm affinity estimate (log intensity, higher = more binding, comparable within an allelic series)"
4,CATCTTAA,"10.1 upbm affinity estimate (log intensity, higher = more binding, comparable within an allelic series)"
5,CTTGTTAA,"10.6 upbm affinity estimate (log intensity, higher = more binding, comparable within an allelic series)"
6,TCACTAAA,"10.1 upbm affinity estimate (log intensity, higher = more binding, comparable within an allelic series)"
7,AAGGCGAG,"9.65 upbm affinity estimate (log intensity, higher = more binding, comparable within an allelic series)"
8,GTTTATGA,"10.9 upbm affinity estimate (log intensity, higher = more binding, comparable within an allelic series)"
9,GCCACGGA,"9.56 upbm affinity estimate (log intensity, higher = more binding, comparable within an allelic series)"
10,CACCGCCA,"9.56 upbm affinity estimate (log intensity, higher = more binding, comparable within an allelic series)"
11,GAGCCCAC,"9.49 upbm affinity estimate (log intensity, higher = more binding, comparable within an allelic series)"
12,CCTATTAA,"11 upbm affinity estimate (log intensity, higher = more binding, comparable within an allelic series)"
13,TCTCGTAA,"10.5 upbm affinity estimate (log intensity, higher = more binding, comparable within an allelic series)"
14,GTTTAATA,"10.8 upbm affinity estimate (log intensity, higher = more binding, comparable within an allelic series)"
15,AGGGGGGA,"9.23 upbm affinity estimate (log intensity, higher = more binding, comparable within an allelic series)"
16,GGGTTGAA,"9.64 upbm affinity estimate (log intensity, higher = more binding, comparable within an allelic series)"
17,CCCCTCGC,"9.62 upbm affinity estimate (log intensity, higher = more binding, comparable within an allelic series)"
18,TTGTAAAA,"10.7 upbm affinity estimate (log intensity, higher = more binding, comparable within an allelic series)"
19,CAGGCGAC,"9.59 upbm affinity estimate (log intensity, higher = more binding, comparable within an allelic series)"
20,ATTTACAA,"10.7 upbm affinity estimate (log intensity, higher = more binding, comparable within an allelic series)"

row,Sequence,binding signal
1,CGCAGCCC,"9.49 upbm affinity estimate (log intensity, higher = more binding, comparable within an allelic series)"
2,CCCTGACC,"9.5 upbm affinity estimate (log intensity, higher = more binding, comparable within an allelic series)"
3,GCTGCGCA,"9.55 upbm affinity estimate (log intensity, higher = more binding, comparable within an allelic series)"
4,GGCCGGCA,"9.49 upbm affinity estimate (log intensity, higher = more binding, comparable within an allelic series)"
5,AGGAGGGG,"9.43 upbm affinity estimate (log intensity, higher = more binding, comparable within an allelic series)"
6,CGTGCCCC,"9.51 upbm affinity estimate (log intensity, higher = more binding, comparable within an allelic series)"
7,GAAGGCCC,"9.62 upbm affinity estimate (log intensity, higher = more binding, comparable within an allelic series)"
8,TCGATCGA,"9.65 upbm affinity estimate (log intensity, higher = more binding, comparable within an allelic series)"
9,GTTTTATA,"10.8 upbm affinity estimate (log intensity, higher = more binding, comparable within an allelic series)"
10,ACGGTCCC,"9.51 upbm affinity estimate (log intensity, higher = more binding, comparable within an allelic series)"
11,TCCATAAA,"10.7 upbm affinity estimate (log intensity, higher = more binding, comparable within an allelic series)"
12,CTATAAAG,"10.8 upbm affinity estimate (log intensity, higher = more binding, comparable within an allelic series)"
13,GATACGAC,"9.91 upbm affinity estimate (log intensity, higher = more binding, comparable within an allelic series)"
14,CCCGCCCC,"9.6 upbm affinity estimate (log intensity, higher = more binding, comparable within an allelic series)"
15,AGTTTATA,"10.7 upbm affinity estimate (log intensity, higher = more binding, comparable within an allelic series)"
16,GGGAGAAC,"9.51 upbm affinity estimate (log intensity, higher = more binding, comparable within an allelic series)"
17,GAGGGGCC,"9.41 upbm affinity estimate (log intensity, higher = more binding, comparable within an allelic series)"
18,CTTATTGC,"10.1 upbm affinity estimate (log intensity, higher = more binding, comparable within an allelic series)"
19,GGGCCGGA,"9.43 upbm affinity estimate (log intensity, higher = more binding, comparable within an allelic series)"
20,CCGGCCGC,"9.39 upbm affinity estimate (log intensity, higher = more binding, comparable within an allelic series)"

# Molecular target: HOXD13 (Homo sapiens, UniProt P35453 263-343)
# Assay: PBM; 200 nM protein, PBS
# Conditions: dsDNA, one strand shown
# Chain of HOXD13 (Homo sapiens, UniProt P35453 263-343) (P35453 263-343): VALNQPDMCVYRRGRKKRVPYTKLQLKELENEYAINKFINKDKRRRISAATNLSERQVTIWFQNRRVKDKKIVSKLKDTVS
row,Sequence,binding signal
1,CTTGTAAA,"12.3 upbm affinity estimate (log intensity, higher = more binding, comparable within an allelic series)"
2,GGCCCGAA,"9.42 upbm affinity estimate (log intensity, higher = more binding, comparable within an allelic series)"
3,CACCGGTG,"9.58 upbm affinity estimate (log intensity, higher = more binding, comparable within an allelic series)"
4,CATCTTAA,"10.5 upbm affinity estimate (log intensity, higher = more binding, comparable within an allelic series)"
5,CTTGTTAA,"11.8 upbm affinity estimate (log intensity, higher = more binding, comparable within an allelic series)"
6,TCACTAAA,"10.6 upbm affinity estimate (log intensity, higher = more binding, comparable within an allelic series)"
7,AAGGCGAG,"9.72 upbm affinity estimate (log intensity, higher = more binding, comparable within an allelic series)"
8,GTTTATGA,"12 upbm affinity estimate (log intensity, higher = more binding, comparable within an allelic series)"
9,GCCACGGA,"9.61 upbm affinity estimate (log intensity, higher = more binding, comparable within an allelic series)"
10,CACCGCCA,"9.65 upbm affinity estimate (log intensity, higher = more binding, comparable within an allelic series)"
11,GAGCCCAC,"9.6 upbm affinity estimate (log intensity, higher = more binding, comparable within an allelic series)"
12,CCTATTAA,"12.1 upbm affinity estimate (log intensity, higher = more binding, comparable within an allelic series)"
13,TCTCGTAA,"11.8 upbm affinity estimate (log intensity, higher = more binding, comparable within an allelic series)"
14,GTTTAATA,"11.8 upbm affinity estimate (log intensity, higher = more binding, comparable within an allelic series)"
15,AGGGGGGA,"9.47 upbm affinity estimate (log intensity, higher = more binding, comparable within an allelic series)"
16,GGGTTGAA,"9.57 upbm affinity estimate (log intensity, higher = more binding, comparable within an allelic series)"
17,CCCCTCGC,"9.63 upbm affinity estimate (log intensity, higher = more binding, comparable within an allelic series)"
18,TTGTAAAA,"11.8 upbm affinity estimate (log intensity, higher = more binding, comparable within an allelic series)"
19,CAGGCGAC,"9.52 upbm affinity estimate (log intensity, higher = more binding, comparable within an allelic series)"
20,ATTTACAA,"11.8 upbm affinity estimate (log intensity, higher = more binding, comparable within an allelic series)"

row,Sequence,binding signal
1,CGCAGCCC,"9.55 upbm affinity estimate (log intensity, higher = more binding, comparable within an allelic series)"
2,CCCTGACC,"9.5 upbm affinity estimate (log intensity, higher = more binding, comparable within an allelic series)"
3,GCTGCGCA,"9.53 upbm affinity estimate (log intensity, higher = more binding, comparable within an allelic series)"
4,GGCCGGCA,"9.56 upbm affinity estimate (log intensity, higher = more binding, comparable within an allelic series)"
5,AGGAGGGG,"9.61 upbm affinity estimate (log intensity, higher = more binding, comparable within an allelic series)"
6,CGTGCCCC,"9.62 upbm affinity estimate (log intensity, higher = more binding, comparable within an allelic series)"
7,GAAGGCCC,"9.68 upbm affinity estimate (log intensity, higher = more binding, comparable within an allelic series)"
8,TCGATCGA,"9.44 upbm affinity estimate (log intensity, higher = more binding, comparable within an allelic series)"
9,GTTTTATA,"11.8 upbm affinity estimate (log intensity, higher = more binding, comparable within an allelic series)"
10,ACGGTCCC,"9.34 upbm affinity estimate (log intensity, higher = more binding, comparable within an allelic series)"
11,TCCATAAA,"11.9 upbm affinity estimate (log intensity, higher = more binding, comparable within an allelic series)"
12,CTATAAAG,"11.9 upbm affinity estimate (log intensity, higher = more binding, comparable within an allelic series)"
13,GATACGAC,"10.3 upbm affinity estimate (log intensity, higher = more binding, comparable within an allelic series)"
14,CCCGCCCC,"9.54 upbm affinity estimate (log intensity, higher = more binding, comparable within an allelic series)"
15,AGTTTATA,"11.9 upbm affinity estimate (log intensity, higher = more binding, comparable within an allelic series)"
16,GGGAGAAC,"9.63 upbm affinity estimate (log intensity, higher = more binding, comparable within an allelic series)"
17,GAGGGGCC,"9.46 upbm affinity estimate (log intensity, higher = more binding, comparable within an allelic series)"
18,CTTATTGC,"10.7 upbm affinity estimate (log intensity, higher = more binding, comparable within an allelic series)"
19,GGGCCGGA,"9.41 upbm affinity estimate (log intensity, higher = more binding, comparable within an allelic series)"
20,CCGGCCGC,"9.4 upbm affinity estimate (log intensity, higher = more binding, comparable within an allelic series)"

# Molecular target: HOXD13 (Homo sapiens, UniProt P35453 263-343, T313A)
# Assay: PBM; 200 nM protein, PBS
# Conditions: dsDNA, one strand shown
# Chain of HOXD13 (Homo sapiens, UniProt P35453 263-343, T313A) (P35453 263-343 T313A): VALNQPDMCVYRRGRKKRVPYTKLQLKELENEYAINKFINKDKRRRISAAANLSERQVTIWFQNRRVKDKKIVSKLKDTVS
row,Sequence,binding signal
1,CTTGTAAA,"11.9 upbm affinity estimate (log intensity, higher = more binding, comparable within an allelic series)"
2,GGCCCGAA,"9.59 upbm affinity estimate (log intensity, higher = more binding, comparable within an allelic series)"
3,CACCGGTG,"9.72 upbm affinity estimate (log intensity, higher = more binding, comparable within an allelic series)"
4,CTTGTTAA,"11.7 upbm affinity estimate (log intensity, higher = more binding, comparable within an allelic series)"
5,AAGGCGAG,"9.78 upbm affinity estimate (log intensity, higher = more binding, comparable within an allelic series)"
6,GTTTATGA,"11.8 upbm affinity estimate (log intensity, higher = more binding, comparable within an allelic series)"
7,GCCACGGA,"9.69 upbm affinity estimate (log intensity, higher = more binding, comparable within an allelic series)"
8,CACCGCCA,"9.8 upbm affinity estimate (log intensity, higher = more binding, comparable within an allelic series)"
9,GAGCCCAC,"9.72 upbm affinity estimate (log intensity, higher = more binding, comparable within an allelic series)"
10,CCTATTAA,"11.9 upbm affinity estimate (log intensity, higher = more binding, comparable within an allelic series)"
11,TCTCGTAA,"11.6 upbm affinity estimate (log intensity, higher = more binding, comparable within an allelic series)"
12,GTTTAATA,"11.6 upbm affinity estimate (log intensity, higher = more binding, comparable within an allelic series)"
13,AGGGGGGA,"9.55 upbm affinity estimate (log intensity, higher = more binding, comparable within an allelic series)"
14,GGGTTGAA,"9.62 upbm affinity estimate (log intensity, higher = more binding, comparable within an allelic series)"
15,CCCCTCGC,"9.67 upbm affinity estimate (log intensity, higher = more binding, comparable within an allelic series)"
16,TTGTAAAA,"11.6 upbm affinity estimate (log intensity, higher = more binding, comparable within an allelic series)"
17,CAGGCGAC,"9.66 upbm affinity estimate (log intensity, higher = more binding, comparable within an allelic series)"
18,ATTTACAA,"11.6 upbm affinity estimate (log intensity, higher = more binding, comparable within an allelic series)"

row,Sequence,binding signal
1,CGCAGCCC,"9.57 upbm affinity estimate (log intensity, higher = more binding, comparable within an allelic series)"
2,CCCTGACC,"9.64 upbm affinity estimate (log intensity, higher = more binding, comparable within an allelic series)"
3,GCTGCGCA,"9.77 upbm affinity estimate (log intensity, higher = more binding, comparable within an allelic series)"
4,GGCCGGCA,"9.65 upbm affinity estimate (log intensity, higher = more binding, comparable within an allelic series)"
5,AGGAGGGG,"9.63 upbm affinity estimate (log intensity, higher = more binding, comparable within an allelic series)"
6,CGTGCCCC,"9.71 upbm affinity estimate (log intensity, higher = more binding, comparable within an allelic series)"
7,GAAGGCCC,"9.79 upbm affinity estimate (log intensity, higher = more binding, comparable within an allelic series)"
8,TCGATCGA,"9.58 upbm affinity estimate (log intensity, higher = more binding, comparable within an allelic series)"
9,GTTTTATA,"11.6 upbm affinity estimate (log intensity, higher = more binding, comparable within an allelic series)"
10,ACGGTCCC,"9.69 upbm affinity estimate (log intensity, higher = more binding, comparable within an allelic series)"
11,TCCATAAA,"11.7 upbm affinity estimate (log intensity, higher = more binding, comparable within an allelic series)"
12,CTATAAAG,"11.6 upbm affinity estimate (log intensity, higher = more binding, comparable within an allelic series)"
13,CCCGCCCC,"9.7 upbm affinity estimate (log intensity, higher = more binding, comparable within an allelic series)"
14,AGTTTATA,"11.6 upbm affinity estimate (log intensity, higher = more binding, comparable within an allelic series)"
15,GGGAGAAC,"9.68 upbm affinity estimate (log intensity, higher = more binding, comparable within an allelic series)"
16,GAGGGGCC,"9.41 upbm affinity estimate (log intensity, higher = more binding, comparable within an allelic series)"
17,GGGCCGGA,"9.47 upbm affinity estimate (log intensity, higher = more binding, comparable within an allelic series)"
18,CCGGCCGC,"9.32 upbm affinity estimate (log intensity, higher = more binding, comparable within an allelic series)"
